This is a sample that favours compounds with a hit; in the whole collection about 3.6% have one here.
BoNT-F LC inh – inhibitors of Botulinum neurotoxin F light chain protease | Multiplex microsphere protease cleavage assay, flow cytometry | inhibition, % at 10 µM | actives 0.22% (n = 360,000) | AID 588497; in the data active = inhibition above about 35%, passing the limit was not always enough; inconclusive = no clear call, values can overlap the other calls; also: plate controls were buffer without enzyme for full effect and enzyme alone for no effect
Anthrax LF prot – anthrax lethal factor protease inhibition; multiplex microsphere protease cleavage assay, LF; actives 0.12% (n = 360,000); inhibition, % at 10 µM; AID 588501; P15917; also: plate controls were buffer without enzyme for full effect and enzyme alone for no effect
BoNT A protease – blocks Botulinum neurotoxin A light chain protease. multiplex microsphere protease substrate cleavage, flow cytometry. inhibition, % at 10 µM. actives 0.17% (n = 360,000). AID 588499; also: plate controls were buffer without enzyme for full effect and enzyme alone for no effect
Bead autofluor – compound fluorescence in toxin protease inhibitor counterscreen. fluorescence intensity (concentration not given with the values). compound autofluorescence counterscreen, microsphere flow cytometry; hits give high values. actives 3.1% (n = 360,000); in the data active = fluorescence intensity above about 16000; inconclusive = no clear call, values can overlap the other calls
MazF activator – increases E. coli MazEF RNase cleavage of RNA; actives 0.32% (n = 350,000); FAM/BHQ RNA-DNA oligo cleavage fluorescence, 5 h; P0AE70; activation, % at 20 µM; in the data active = activation above about 50%
Target sequence (P0AE70 whole entry, looked up): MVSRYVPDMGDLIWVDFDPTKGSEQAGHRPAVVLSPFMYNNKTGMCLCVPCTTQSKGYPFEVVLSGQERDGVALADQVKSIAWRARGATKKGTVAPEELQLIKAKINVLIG
Numbers without * were called inactive; u = inconclusive; x = no result shown; + = active, no number. Rule as the data show it, unless noted: active = inhibition above about 30%; inconclusive = no clear call, values can overlap the other calls; inactive = below that.

SMILES	BoNT-F LC inh	Anthrax LF prot	BoNT A protease	Bead autofluor	MazF activator
COc1ccc(CNC(=O)C2CCCN(Cc3nc(-c4cccc(C)c4)oc3C)C2)cc1 (centres undefined)	2.2	-1.3	0.0	2740	6.5
COc1ccc(NC(=O)C2Cc3c(-c4cccc(F)c4)ccnc3O2)cc1 (centres undefined)	-1.2	-2.1	-0.7	2815	x
CCOC(=O)N1CCN(c2c(NCCc3ccc(OCC)c(OCC)c3)c(=O)c2=O)CC1	-5.0	0.5	-3.6	24406*	6.1
CN1CCN(Cc2cccc(Oc3ccccc3)c2)CC1	5.2	-4.4	1.2	9643	4.0
COCCCn1cc(CN(C)C2CN(Cc3cn(CCCOC)nn3)S(=O)(=O)C2)nn1 (centres undefined)	-2.9	-6.5	-1.1	4219	x
CC(OC(=O)CN1C(=O)c2ccccc2C1=O)C(=O)NC1CCCC1 (centres undefined)	4.5	-5.9	1.9	3431	2.5
COC(=O)c1cc(COc2ccc3c4c(c(=O)oc3c2)CCCC4)c(C)o1	-14.4	-3.1	-1.4	9343	6.6
CCn1c(SCC(=O)N2CCCc3ccccc32)nc2c1c(=O)n(C)c(=O)n2C	0.3	-0.3	u	22886*	4.0
COc1ccccc1NC(=O)Cn1nc(C(F)(F)F)c2c1CCCC2	-3.0	1.5	-1.7	25001*	-2.9
CC(=NNC(=S)N1CCN(C2CCCCCC2)CC1)c1ccccn1	74.5*	92.0*	82.2*	4342	4.1
COc1ccc(-c2noc(CSc3nc4ccccc4c(=O)n3-c3ccccc3)n2)cc1	-3.3	-1.6	-3.6	21618*	-4.1
Cc1ccc(NS(=O)(=O)c2ccc(NC(=O)c3cccs3)cc2)cc1	-4.8	-5.2	0.6	2643	73.6*
COc1ccc(NC(=O)CSc2n[nH]c(N)n2)c([N+](=O)[O-])c1	1.4	-1.2	-0.5	23423*	-3.3
CCOC(=O)CCC(NC(=O)c1ccc(Nc2nc3ccccc3nc2C(=O)OCC)cc1)C(=O)OCC (centres undefined)	0.4	-1.1	-0.1	3397	6.3
Cc1ccc(C2(C(F)(F)F)NC(=O)N3CCCN=C3S2)cc1 (centres undefined)	-10.6	0.8	-0.7	8142	-3.8
Cc1ccccc1C(O)c1ccncc1 (centres undefined)	3.7	-0.8	2.6	19164*	4.0
CCCc1cc(=O)[nH]c(SCC(=O)Nc2ncc(S(=O)(=O)c3ccc([N+](=O)[O-])cc3)s2)n1	4.3	9.9	-0.4	3371	4.8
CN(CCc1ccccn1)Cc1ccc(Cl)cc1	-2.7	-0.3	-0.5	20900*	4.6
O=C(CCCN1C(=O)CCC1=O)Nc1ccc(Br)cc1F	0.0	-0.1	0.4	23503*	-2.2
O=C(NC1(C(F)(F)F)NC(=O)N(Cc2cccnc2)C1=O)c1ccc(F)cc1 (centres undefined)	-3.2	-1.8	-1.1	23016*	8.2
O=c1[nH]c(=S)n(CCC2=CCCCC2)c(O)c1C=NCc1cccnc1	-5.0	-7.5	u	24166*	x
CCOC(=O)C1CCN(C(=O)c2sc3ncnc(N4CCC(C)CC4)c3c2C)CC1	1.9	-2.2	u	16307*	5.3
O=C(Nc1ccccc1)c1n[nH]c(Cn2cncn2)n1	-0.8	-4.6	-1.5	23808*	-1.9
CCCN(CC(=O)Nc1ccccc1C)C(=O)c1ccc(OCc2c(C)noc2C)cc1	3.3	-1.8	1.2	5922	2.9
COc1ccc(NC(=O)CN(Cc2ccccc2)S(C)(=O)=O)cc1	0.3	-0.1	1.7	23289*	5.7
SMILES	BoNT-F LC inh	Anthrax LF prot	BoNT A protease	Bead autofluor	MazF activator
COc1ccc(-c2noc(CCC(=O)NCCc3ccccc3)n2)cc1	-8.9	-7.1	-1.8	3869	3.2
CCOC(=O)CSc1nnc(CNC(=O)c2ccc(S(=O)(=O)N3CCOCC3)cc2)n1C	-7.0	-2.9	-0.7	1902	2.1
Clc1ccc(-c2nnc3n2CCCC3)cc1	-1.4	1.1	-0.1	21835*	-2.0
CC1(C)OC(=O)C2=C(C[C@@H](C3CCCCC3)O[C@H]2c2ccccc2)O1	-7.2	-6.2	-1.0	6204	x
COc1ccc(N2C(=O)C(C)C(Cc3ccc(C)cc3)C2=O)cc1 (centres undefined)	-2.6	-1.4	-1.6	4189	0.4
C/C(=N\NC(=O)Cc1ccccc1)c1ccc(Cl)s1	-2.4	-6.8	0.7	5357	2.1
CCCNC(=O)c1cc2c(c(-c3cccc(-c4ccccc4F)c3)n1)[C@H](CCO)N(C(=O)CC1CC1)C2	0.1	-3.7	0.4	6339	x
CC(=O)NCCn1c(SCc2cc(F)ccc2F)nc2ccccc2c1=O	-1.1	-6.2	u	21737*	-4.6
C/C(=N/NC(=O)c1ccncc1)c1cc2ccc(O)cc2oc1=O	-10.9	-3.6	-0.6	3743	+
O=C(Nc1cccc(C(F)(F)F)c1)c1n[nH]c(Cn2cncn2)n1	-37.9	u	u	u	0.5
O=C(CCc1ccccc1)Nc1cccnc1Cl	65.5*	u	4.9	3754	1.6
Cc1cccc(NC(=O)C2CCCN(C(=O)Nc3ccccc3)C2)c1C (centres undefined)	-4.1	-0.6	u	22928*	-1.4
CC1(C)CC(=O)C2=C(C1)N(c1ccc(F)cc1)C(=O)C2(O)C(F)(F)F (centres undefined)	-6.6	-0.5	-6.4	22420*	0.3
COC(=O)c1ccc(C(=O)OC)c(NC(=O)c2cnc3n(c2=O)CCS3)c1	2.8	-0.6	u	16274*	-5.1
COc1cccc(-c2nc(CS(=O)(=O)CC(=O)NCCc3cc(OC)ccc3OC)c(C)o2)c1	1.2	-1.4	1.2	4428	-5.4
CNC(=O)NC1CCCc2ccccc21 (centres undefined)	1.4	-2.1	0.6	23281*	11.6
CCc1c(C)nc2ncnn2c1NCCc1ccc(OC)c(OC)c1	3.6	-1.1	4.5	18500*	-1.5
COc1ccccc1NC(=O)CSc1nnc(-c2ccco2)n1N	6.8	-1.9	1.0	4144	2.0
CCOc1ccc(NC(=O)COC(=O)Cn2cnnn2)cc1OCC	-3.2	-1.0	-0.1	23264*	-13.7
CC(C)(C)c1ccccc1NC(=O)c1cccnc1	-3.3	0.1	u	16565*	0.3
Cc1cc(C)c(OCC(=O)NCCCn2nc(C)cc2C)c(C)c1	1.7	-1.1	-0.1	3694	-1.3
O=[N+]([O-])c1cc2c(cc1C=Nc1ccccc1)OCO2	1.1	-4.4	0.9	3808	7.0
CC(C)(C)C1CCC(=NNS(=O)(=O)c2ccc(Br)cc2)CC1 (centres undefined)	u	1.2	2.4	2657	66.0*
O=c1c2ccccc2[se]n1-c1ccccc1	38.3*	3.6	81.1*	7730	-15.4
Cc1onc(-c2ccccc2)c1-c1nnc(-c2ccccc2C(F)(F)F)o1	-11.1	4.7	-0.3	6155	3.3
Cc1nn(Cc2c(F)c(F)c(F)c(F)c2F)c(C)c1NC(=O)c1nn(C)cc1Br	1.6	1.9	-0.4	5370	2.8
COc1ccccc1CNC(=O)CCNS(=O)(=O)c1ccc2c(c1)oc(=O)n2C	12.6	-0.1	-0.3	6531	-1.8
CC(=O)C1C(c2ccccc2Cl)NC(=O)NC1(O)C(F)(F)F (centres undefined)	-2.0	1.8	0.0	5520	13.2
CC(=O)NC(c1ccccc1)c1nc(-c2cccc(C(F)(F)F)c2)cs1 (centres undefined)	-4.8	-8.1	-0.8	3857	x
Cc1ccc(S(=O)(=O)N2CC(O)C2)cc1	-4.5	-6.2	-0.1	3671	-2.5
